Source: PubChem (National Center for Advancing Translational Sciences (NCATS))
Compounds with a hit are over-represented: about 19% of the library has one in this group of screens.
IL-1B inflam inh: inhibitors of inflammasome signaling (IL-1 beta secretion); THP-1 LPS/ATP IL-1B secretion, AlphaLISA, 16 h; stronger effect = lower value; activity change, % at 57.5 µM; actives 4.7% (n = 360,000); in the data active means activity change below about -50%; inconclusive means mostly about -30% to -49%
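THP-1 cells pretreated 1 hr with compounds (up to 57.5 uM final), then stimulated with LPS (250 ng/mL final) plus ATP (1.25 mM final); secreted IL-1B measured by AlphaLISA after 16 hr, decreased signal indicating inhibition.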
HT1080 IDH1KD tx: kills HT-1080 cells with IDH1 knockdown | HT-1080 IDH1 knockdown viability, ATP luminescence, 48 h | Potency, µM (titrated, usually from 46.1 µM), without a hit: at the highest dose activity, negative = toxicity, usual class: cytotoxic | actives 2% (n = 360,000) | AID 686971;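 further: potency means the concentration at half of the fitted maximal effect; 0% = DMSO wells and -100% = cell-free medium wells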
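Cytotoxicity counter-line: IDH1KD HT-1080, 48 h, CellTiter-Glo. Curves classed by r2, magnitude and activity.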
HT1080-NT tox: kills 2HG-producing HT-1080-NT fibrosarcoma cells. HT-1080-NT fibrosarcoma viability, CellTiter-Glo ATP luminescence, 48 h. actives 1.6% (n = 360,000). AID 686970. Potency, µM (series often up to 46.1 µM), without a hit: top-dose activity, negative = less viability, hits mostly cytotoxic;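 further: NT is the 2HG producing partner of a matched IDH1 knockdown line; potency means the concentration at half of the fitted maximal effect; 0% = DMSO-treated cells and -100% = media-only wells without cells; nearly all actives have a fitted effect of over 55% in size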
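HT-1080-NT; 750 cells/well; 5% FBS RPMI; 48 h compound, 37 degrees C; CellTiter-Glo luminescence; curve fitting and curve-class assignment.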
TDP1 cell noCPT: qHTS for Inhibitors of human tyrosyl-DNA phosphodiesterase 1 (TDP1): qHTS in cells in absence of CPT. DT40 Tdp1-/- hTDP1 cells, no CPT, ATP luminescence, 48 h. Potency, µM (doses to about 46.2 µM), for inactives: at the highest dose activity change, negative = growth inhibition, hits mostly inhibitors. AID 686978, 2013. actives 15% (n = 420,000); further: potency means the concentration at half of the fitted maximal effect; nearly all actives have a fitted effect of over 55% in size
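Stably hTDP1-transfected Tdp1-null chicken DT40 cells were treated with library compounds minus camptothecin and grown for at least 48 hr at 37 °C, after which cellular ATP was quantified by luminescence.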
TDP1 cell CPT: DT40-hTDP1 cell growth loss with CPT. chicken DT40 Tdp1-/-;hTDP1 cells + 20 nM CPT, ATP luminescence, 48 h. AID 686979. actives 12% (n = 420,000). Potency, µM (top dose mostly 46.2 µM), without a hit: at the highest dose activity change, negative = growth inhibition, hits mostly inhibitors; further: potency means the concentration at half of the fitted maximal effect; nearly all actives have a fitted effect of over 55% in size
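Cell growth measured by CellTiter-Glo luminescence after a minimum 48 h, 37 C compound exposure with 20 nM CPT in Tdp1-knockout DT40 cells stably expressing hTDP1, seeded 400/well; qHTS titration format.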
An asterisk follows results filed as active. Unless noted, the call rests on the fitted dose curve; in most records, active means well fitted curve in the direction sought with a large enough effect; inconclusive means small, poorly fitted or top-dose-only effect, or another doubt; inactive means no such curve, though single readings can be large; an effect the other way counts as inactive or inconclusive. Unless noted, on the % scale 0 is the no-effect control and ±100 the full control effect.

For O=C(CCc1nc(-c2ccccc2Cl)no1)NC1CCCCC1 the results were IL-1B inflam inh 9.2, HT1080 IDH1KD tx -13.1%, HT1080-NT tox -3.7%, TDP1 cell noCPT 20.6µM* and TDP1 cell CPT inconclusive.
`CCS(=O)(=O)c1ncc(Cl)c(C(=O)Nc2ccccc2OC)n1` gave IL-1B inflam inh -94.2*, HT1080 IDH1KD tx inconclusive, HT1080-NT tox -16.8%, TDP1 cell noCPT 1.03µM* and TDP1 cell CPT 1.03µM*.
Cc1cccc(N2C(=O)C(Oc3ccc(Cl)cc3Cl)C2C(=O)O)c1C (stereo not drawn) was read as IL-1B inflam inh 15.0, HT1080 IDH1KD tx 14.2%, HT1080-NT tox 11.7%, TDP1 cell noCPT inconclusive and TDP1 cell CPT inconclusive.
`COc1ccc(OC)c(S(=O)(=O)NCCCN2CCOCC2)c1` gave IL-1B inflam inh -10.2, HT1080 IDH1KD tx 7.7%, HT1080-NT tox -4.0%, TDP1 cell noCPT -1.9% and TDP1 cell CPT -7.6%.
`Cn1nc(-c2ccccc2F)c2cc(C(=O)NCc3cccc(Cl)c3)sc21` gave TDP1 cell noCPT inconclusive and TDP1 cell CPT 14.6µM*.
For Cc1ccccc1CN1C[C@@H]2C[C@@H](c3cn[nH]c3-c3ccccc3)N3CCC[C@@]23C1=O the results were IL-1B inflam inh -63.0*, HT1080 IDH1KD tx 0.5%, HT1080-NT tox -15.4%, TDP1 cell noCPT inconclusive and TDP1 cell CPT inconclusive.
Screening CCc1ccc(/C=C2/SC(=S)N(CCC(=O)NCCCN3CCOCC3)C2=O)cc1 returned IL-1B inflam inh -29.5, HT1080 IDH1KD tx -23.5%, HT1080-NT tox -24.5%, TDP1 cell noCPT -21.3% and TDP1 cell CPT -30.0%.
`C/C(=N/NC(=O)CNC(=O)c1ccccn1)c1cccc([N+](=O)[O-])c1` gave IL-1B inflam inh 20.5, HT1080 IDH1KD tx -0.1%, HT1080-NT tox 5.5%, TDP1 cell noCPT inconclusive and TDP1 cell CPT 3.0%.
`OC1CCC(NC(=S)Nc2ccc(SC(F)F)cc2)CC1` (stereo not drawn) gave IL-1B inflam inh -15.3, HT1080 IDH1KD tx -13.3%, HT1080-NT tox -0.1%, TDP1 cell noCPT inconclusive and TDP1 cell CPT inconclusive.
`CCOc1ccc(C(=O)N2CCc3ccccc32)cc1` gave IL-1B inflam inh 7.7, HT1080 IDH1KD tx 8.2%, HT1080-NT tox 9.5%, TDP1 cell noCPT -20.4% and TDP1 cell CPT -29.5%.
Screening Nc1[nH]c(C(=O)c2ccccc2)c(-c2ccc(Cl)cc2)c1C(=O)NCCc1c[nH]c2ccccc12 returned IL-1B inflam inh 0.0, HT1080 IDH1KD tx -24.6%, HT1080-NT tox inconclusive, TDP1 cell noCPT inconclusive and TDP1 cell CPT inconclusive.
COc1cc([C@@H]2C[C@H]3CN(c4ccccc4)C(=O)[C@]34CCCN24)cc(OC)c1OC was read as IL-1B inflam inh -21.5, HT1080 IDH1KD tx -15.6%, HT1080-NT tox 8.6%, TDP1 cell noCPT inconclusive and TDP1 cell CPT inconclusive.
O=C(c1ccc(Cl)cc1)C1CCCN(Cc2cccn2-c2ccccn2)C1 (stereo not drawn) was read as IL-1B inflam inh -80.4*, HT1080 IDH1KD tx 23.1µM*, HT1080-NT tox 16.4µM*, TDP1 cell noCPT inconclusive and TDP1 cell CPT 9.2µM*.
CCOP(=O)(OCC)c1nc(-c2ccccc2)oc1N1CCCCC1 was read as IL-1B inflam inh -1.8, HT1080 IDH1KD tx 15.1%, HT1080-NT tox -0.3%, TDP1 cell noCPT 16.4µM* and TDP1 cell CPT 20.6µM*.
`O=C(CSc1nnc(C2CCCCC2)n1-c1ccccc1)NCc1ccco1` gave IL-1B inflam inh -16.5, HT1080 IDH1KD tx 3.1%, HT1080-NT tox 6.3%, TDP1 cell noCPT 8.2µM* and TDP1 cell CPT inconclusive.
For Cc1cc(C)c(S(=O)(=O)N2CCCCC2CCNC(=O)C(=O)NCc2ccco2)c(C)c1 (stereo not drawn) the results were IL-1B inflam inh inconclusive, HT1080 IDH1KD tx inconclusive, HT1080-NT tox -22.1%, TDP1 cell noCPT 16.4µM* and TDP1 cell CPT inconclusive.
O=C(CSc1nc(Nc2ccccc2)c2ccccc2n1)c1ccc(Cl)cc1 was read as TDP1 cell noCPT 18.4µM* and TDP1 cell CPT 13µM*.
